Source: the supplement of paper PMC13380429
Where a name gives a salt, the structure may show the parent alone.

How the values were obtained:
[1] = tested on: Vero E6 infected with SARS-CoV-2; test: morphology score (similarity to uninfected cells); higher = more like uninfected cells; details: 24 h
[2] = tested on: Vero E6 infected with SARS-CoV-2; test: SARS-CoV-2 infection rate relative to infected DMSO; higher = more infection, active = 60 or less; details: 24 h

SMILES	morphology score [1]	SARS-CoV-2 infection rate [2]
CC1(C)OC(=O)C(OCC2CC2)=C1c1ccc(S(C)(=O)=O)cc1 [firocoxib] (10 µM)	0.218	84.5% (inactive)
Cc1ccc(C(=O)Nc2cccc(C(F)(F)F)c2)cc1Nc1nc(-c2cccnc2)nc2c1cnn2C (10 µM)	-0.0613	74% (inactive)
COc1cc(CNC(=O)CCCC/C=C/C(C)C)ccc1O [capsaicin] (10 µM)	0.0697	107% (inactive)
CCN(c1cc(-c2ccc(CN3CCOCC3)cc2)cc(C(=O)NCc2c(C)cc(C)[nH]c2=O)c1C)C1CCOCC1 [tazemetostat] (10 µM)	0.0658	104% (inactive)
O=C(Nc1cc(C(F)(F)F)cc(C(F)(F)F)c1)c1cnc(Cl)nc1C(F)(F)F (10 µM)	-0.17	111% (inactive)
CC1=C(CC(=O)O)c2cc(F)ccc2/C1=C\c1ccc([S+](C)[O-])cc1 (configuration not stated) [sulindac] (10 µM)	0.0804	104% (inactive)
NC(CO)(CO)CO [trometamol] (10 µM)	-0.0719	106% (inactive)
O=C(c1ccc(OCCCc2c[nH]cn2)cc1)C1CC1 [ciproxifan] (10 µM)	0.181	95.5% (inactive)
COc1ccc2c(c1)c(CC(=O)O)c(C)n2C(=O)c1ccc(Cl)cc1 [indomethacin] (10 µM)	0.0755	104% (inactive)
CCSC(=N)N [EIT-hydrobromide] (10 µM)	-0.0504	102% (inactive)
CC[C@@H](c1cccc(O)c1)[C@@H](C)CN(C)C [Tapentadol (hydrochloride)] (10 µM)	0.0731	108% (inactive)
